A short description of assay [1]: optical density shifts of acrAB sulA E. coli – strain DRC41, OD650, 48 h, E. coli filamentation inducer project, primary screen (AID 1152).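 Further: E. coli MC1000 strain DRC41 lacking acrAB efflux pump and sulA.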 Particulars: higher = more signal, called active from +8 up or from −8 down.
Assay [2] is described as follows: probe aLefty1 binding on compound microarray – biochemical, small-molecule microarray, 635/667 nm fluorescence, primary screen (AID 1153).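 Further: score merges spot fluorescence with signal-to-noise ratio from the scanned slide images.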 To be noted: higher = more signal.
Assay [3] in a line: plasmodial surface anion channel blockers, osmotic lysis – cell-based, P. falciparum Indochina, OD700, 1 h, primary screen (AID 1154). Particulars: P. falciparum Indochina infected RBC osmotic lysis, higher = more signal, called active from +8 up or from −8 down.
Assay [4] in a line: plasmodial surface anion channel blockers, osmotic lysis – cell-based, P. falciparum Indochina, OD700, 2 h, primary screen (AID 1155).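 Further: lysis reports solute entry through the parasite surface anion channel PSAC.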 Particulars: P. falciparum Indochina infected erythrocytes, higher = more signal, called active from +8 up or from −8 down.
Assay [5] in a line: changes in parasitized red cell lysis, either direction – P. falciparum Indochina, OD700, 3 h, PSAC antagonist project, primary screen (AID 1156). Particulars: P. falciparum-infected erythrocytes, osmotic lysis, higher = more signal, called active from +8 up or from −8 down.
The nature of assay [6]: plasmodial surface anion channel blockers, osmotic lysis – cell-based, P. falciparum Indochina, OD700, 18 h, primary screen (AID 1157). Particulars: P. falciparum Indochina infected erythrocytes, osmotic lysis OD700, 18 h; higher = more signal, called active from +8 up or from −8 down.
Assay [7] is described as follows: S6 kinase pathway phospho-S6 level changes – cell-based, A549, cytoblot, luminescence, serum-stimulated, primary screen (AID 1158).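 Further: serum-stimulated A549 lung adenocarcinoma cells; signal is phosphorylated S6 detected by cytoblot immunostaining with HRP secondary.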 To be noted: 5 h, higher = more signal.
Assay [8] deals with NADPH oxidase 2 (Homo sapiens) (UniProt P04839). Description: compounds shifting NOX2 Amplex Red fluorescence – cell-based, HEK293-NOX2, PMA-stimulated, NOX inhibitor project, primary screen (AID 1159). Further: test concentration not given here. To be noted: 45 min, higher = more signal, called active from +8 up or from −8 down.
Assay [9] concerns the target NADPH oxidase 4 (Homo sapiens) (UniProt Q9NPH5). Description: compounds shifting NOX4 Amplex Red fluorescence – cell-based, HEK293-NOX4, tetracycline-induced, NOX inhibitor project, primary screen (AID 1160). To be noted: HEK293-NOX4, Amplex Red H2O2 fluorescence, 45 min; higher = more signal, called active from +8 up or from −8 down.
The target in assay [10] is NADPH oxidase 5 (Homo sapiens) (UniProt Q96PH1). Description: compounds shifting NOX5 Amplex Red fluorescence – cell-based, HEK293-NOX5, NOX inhibitor project, primary screen (AID 1161). Particulars: HEK293-NOX5, ionomycin, 45 min, higher = more signal.
A short description of assay [11]: compound effects on lung adenocarcinoma cell viability – A549, calcein-AM fluorescence, 48 h, basal, profiling panel (AID 1162). Further: test concentration not given here. Particulars: higher = more signal.
Assay [12] can be described thus: compound effects on differentiated 3T3-L1 adipocyte viability – cell-based, 3T3-L1 adipocytes, calcein-AM fluorescence, 48 h, basal, profiling panel (AID 1163). Further: test concentration not given here. To be noted: 3T3-L1 adipocytes viability, higher = more signal.
Assay [13] in a line: compound effects on hepatocellular carcinoma cell viability – HepG2, calcein-AM fluorescence, 48 h, basal, profiling panel (AID 1164). Further: test concentration not given here. Particulars: higher = more signal.
Assay [14] in a line: compound effects on multiple myeloma cell viability – MM1S, calcein-AM fluorescence, 48 h, basal, profiling panel (AID 1165).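 Further: viability of MM1S multiple myeloma cells under basal unstimulated conditions; test concentration not given here.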 To be noted: higher = more signal.
Assay [15] can be described thus: calcein-AM signal in unstimulated myeloma cells – cell-based, calcein-AM fluorescence, 48 h, PK04 Diversity Set, profiling panel (AID 1166).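 Further: cells grown under basal conditions without added stimulus; test concentration not given here.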 Particulars: RPMI8226 myeloma viability, higher = more signal.
Assay [16] can be described thus: JC-1 mitochondrial signal, unstimulated HepG2 cells – cell-based, JC-1 fluorescence, 24 h, 100 nL compound, profiling panel (AID 1167). Further: test concentration not given here. Particulars: HepG2 mitochondrial potential, higher = more signal.
Assay [17] can be described thus: JC-1 mitochondrial signal, unstimulated adipocytes – cell-based, JC-1 fluorescence, 3T3-L1 adipocytes, 24 h, 100 nL compound, profiling panel (AID 1168). Further: test concentration not given here. To be noted: JC-1 mitochondrial fluorescence, higher = more signal, called active from +8 up or from −8 down.
The nature of assay [18]: JC-1 mitochondrial signal, unstimulated myeloma cells – cell-based, JC-1 fluorescence, RPMI8226, 24 h, 100 nL compound, profiling panel (AID 1169). Further: test concentration not given here. Particulars: JC-1 mitochondrial potential fluorescence, higher = more signal.
Assay [19] is described as follows: JC-1 mitochondrial signal, unstimulated MM1S myeloma – cell-based, JC-1 fluorescence, 24 h, 100 nL compound, profiling panel (AID 1170). Further: test concentration not given here. To be noted: MM1S mitochondrial potential, higher = more signal.
Assay [20] is described as follows: resazurin metabolic signal in A549 cells – cell-based, resazurin fluorescence, 24 h, PK04 Diversity Set, profiling panel (AID 1171). Further: test concentration not given here. Particulars: A549 viability, higher = more signal, called active from +8 up or from −8 down. (The colour change of resazurin is a common sign of viable cells or microbes.)

Each structure is given as a SMILES string. Activity calls are given as the source filed them.

Chain of NADPH oxidase 5 (Homo sapiens) (Q96PH1 whole entry, looked up): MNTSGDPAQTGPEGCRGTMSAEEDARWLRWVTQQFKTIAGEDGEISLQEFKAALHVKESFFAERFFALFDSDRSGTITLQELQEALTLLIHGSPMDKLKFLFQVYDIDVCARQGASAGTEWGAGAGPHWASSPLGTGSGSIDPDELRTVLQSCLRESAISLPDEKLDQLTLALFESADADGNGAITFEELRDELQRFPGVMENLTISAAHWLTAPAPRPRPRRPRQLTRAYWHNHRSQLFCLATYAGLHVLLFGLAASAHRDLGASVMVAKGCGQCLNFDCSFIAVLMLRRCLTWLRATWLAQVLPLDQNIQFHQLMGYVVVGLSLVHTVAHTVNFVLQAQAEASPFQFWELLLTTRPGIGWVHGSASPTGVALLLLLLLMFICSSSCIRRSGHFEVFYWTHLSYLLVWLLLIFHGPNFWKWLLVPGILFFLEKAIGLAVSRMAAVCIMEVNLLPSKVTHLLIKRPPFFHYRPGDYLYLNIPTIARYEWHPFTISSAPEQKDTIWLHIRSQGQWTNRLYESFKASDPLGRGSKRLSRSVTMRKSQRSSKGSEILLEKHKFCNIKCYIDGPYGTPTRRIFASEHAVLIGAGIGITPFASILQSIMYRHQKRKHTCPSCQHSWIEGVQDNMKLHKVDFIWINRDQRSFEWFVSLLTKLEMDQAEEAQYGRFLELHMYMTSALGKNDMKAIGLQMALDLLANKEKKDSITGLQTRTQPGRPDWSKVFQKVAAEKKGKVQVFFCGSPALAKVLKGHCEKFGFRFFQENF
Chain of NADPH oxidase 2 (Homo sapiens) (P04839 whole entry, looked up): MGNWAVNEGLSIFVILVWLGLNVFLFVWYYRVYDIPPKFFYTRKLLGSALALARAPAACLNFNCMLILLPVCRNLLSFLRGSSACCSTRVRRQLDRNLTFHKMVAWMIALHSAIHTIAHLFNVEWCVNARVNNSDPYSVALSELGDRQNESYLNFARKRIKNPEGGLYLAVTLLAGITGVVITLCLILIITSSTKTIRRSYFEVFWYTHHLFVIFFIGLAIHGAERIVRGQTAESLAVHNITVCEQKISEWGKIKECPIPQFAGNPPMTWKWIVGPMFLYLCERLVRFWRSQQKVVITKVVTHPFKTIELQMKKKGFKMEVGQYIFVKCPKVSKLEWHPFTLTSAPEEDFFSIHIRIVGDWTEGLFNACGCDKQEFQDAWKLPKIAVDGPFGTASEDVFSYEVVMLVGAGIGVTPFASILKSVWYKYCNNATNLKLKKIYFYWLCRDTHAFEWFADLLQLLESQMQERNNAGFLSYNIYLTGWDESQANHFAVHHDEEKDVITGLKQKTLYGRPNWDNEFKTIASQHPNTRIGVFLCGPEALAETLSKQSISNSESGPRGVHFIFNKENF
Chain of NADPH oxidase 4 (Homo sapiens) (Q9NPH5 whole entry, looked up): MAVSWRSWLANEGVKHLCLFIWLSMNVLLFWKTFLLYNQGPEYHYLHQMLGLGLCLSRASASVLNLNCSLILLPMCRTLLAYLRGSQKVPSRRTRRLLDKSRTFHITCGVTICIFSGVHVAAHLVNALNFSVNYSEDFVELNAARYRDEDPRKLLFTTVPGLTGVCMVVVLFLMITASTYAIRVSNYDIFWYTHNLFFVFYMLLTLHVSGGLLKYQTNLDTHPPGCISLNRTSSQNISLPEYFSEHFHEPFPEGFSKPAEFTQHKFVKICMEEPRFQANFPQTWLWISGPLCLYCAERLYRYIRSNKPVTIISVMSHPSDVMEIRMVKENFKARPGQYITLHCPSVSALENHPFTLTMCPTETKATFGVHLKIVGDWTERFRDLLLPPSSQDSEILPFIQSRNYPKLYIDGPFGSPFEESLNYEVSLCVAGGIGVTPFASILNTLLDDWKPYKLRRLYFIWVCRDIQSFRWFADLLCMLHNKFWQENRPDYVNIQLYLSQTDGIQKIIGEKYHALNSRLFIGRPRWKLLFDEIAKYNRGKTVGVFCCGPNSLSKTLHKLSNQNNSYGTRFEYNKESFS

Turning to `COC(=O)[C@@]1(Cc2ccc(F)cc2)[C@H]2c3cc(C(=O)N4CCCC4)n(CCO)c3C[C@H]2CN1C(=O)c1ccccc1`, the z-score in [1] was -1.56 (inactive); in assay [3], 2.59 (inactive); in assay [4] it was 0.279 (inactive); in [5] it was 1.48 (inactive); in assay [6], 0.716 (inactive); in assay [7], 0.871. Besides, the z-score in assay [8] is 0.54 (inactive); in assay [9], 2 (inactive); in [10], 0.15; in [11], 0.448; in [12], -0.35; in assay [13], -0.885. In addition, the z-score in [14] was 0.309; in [15] it was -0.929; in [16], 1.04; in [17], 0.379 (inactive); in [18], -0.249; in assay [19], -0.996. Also, in assay [20], the z-score was 0.11 (inactive). The same compound registered a composite z-score in [2] of -0.193.

In the case of `[N-]=[N+]=NCc1ccccc1C[C@]1(C(=O)N2CCCCC2)N=C(c2ccc(OCCCO)cc2)O[C@H]1c1ccccc1`, the z-score in assay [1] was 0.74 (inactive); in assay [3] it was 20.4 (active); in assay [4], 5.49 (inactive); in assay [5], 3.48 (inactive); in assay [6], 2.04 (inactive); in assay [7] it was 1.38. The z-score in assay [8] was -1.16 (inactive); in assay [9] it was -0.0602 (inactive); in [10], -0.924; in assay [11] it was -0.888; in assay [12], 0.252; in [13], -0.923. Besides, the z-score in assay [14] was -2.59; in assay [15] it was -4.27; in assay [16], 0.117; in assay [17], 0.845 (inactive); in assay [18], -1.14; in [19], -2.38. In assay [20], the z-score is -0.136 (inactive). In assay [2], the composite z-score was 0.118.

In the case of `CO[C@H]1O[C@H](CO)[C@@H](OC(=O)Nc2ccc(C(F)(F)F)cc2)[C@H](OC(=O)Nc2ccccc2-c2ccccc2)[C@@H]1OC(=O)Nc1ccccc1-c1ccccc1`, the z-score is 0.0065 (inactive) in [1]; 4.11 (inactive) in assay [3]; 1.04 (inactive) in assay [4]; 0.14 (inactive) in [5]; 0.817 (inactive) in [6]; 0.672 in assay [7]. Also, the z-score is -0.803 (inactive) in assay [8]; -0.549 (inactive) in assay [9]; -1.23 in assay [10]; -1.34 in [11]; -0.029 in assay [12]; -0.745 in assay [13]. In addition, the z-score was -0.413 in assay [14]; -0.909 in [15]; -0.58 in [16]; 0.688 (inactive) in [17]; -0.172 in [18]; -0.35 in assay [19]. Besides, the z-score in assay [20] is -1.35 (inactive). Further, the composite z-score in assay [2] stood at 0.534.

`COCCOC(=O)N1C(=O)[C@@]2(c3cc(C#CCC(C(=O)OC)C(=O)OC)ccc31)[C@H](C(N)=O)[C@H]1C(=O)O[C@H](c3ccccc3)[C@H](c3ccccc3)N1[C@@H]2c1ccc(OCCO)cc1`: the z-score in assay [1] is -0.886 (inactive); in [3] it was 28.9 (active); in assay [4], 16.1 (active); in assay [5] it was -1.71 (inactive); in assay [6], 2.01 (inactive); in assay [7], -0.275. Also, the z-score in assay [8] is 1.75 (inactive); in assay [9], 1.24 (inactive); in assay [10] it was 0.515; in [11], -0.0635; in assay [12], 0.0923; in [13], 0.103. In addition, the z-score in assay [14] is -2.16; in assay [15], -3.21; in assay [16], -1.47; in [17], 0.47 (inactive); in [18], -1.09; in assay [19], -1.26. Further, the z-score in [20] is 0.214 (inactive). In addition, in assay [2], the composite z-score was determined as 0.146.

The values above are taken from PubChem BioAssay.
